LmPK inh = LmPK (Leishmania mexicana) enzyme inhibition; Q27686; purified LmPK, Kinase-Glo ATP luminescence, 1 h; Potency, µM (top dose mostly 57.5 µM), for the others: at the highest dose activity change, negative = inhibition, most hits filed as inhibitors; actives 0.37% (n = 290,000); note: potency is the fitted concentration of half-maximal effect; % is set by controls: 0 for no effect and ±100 for the full control effect
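0.1 nM LmPK, 0.5 mM PEP, 0.1 mM ADP; 50 mM imidazole pH 7.2, 7 mM MgCl2, 50 mM KCl; 1 h RT. Kinase-Glo luminescence readout, normalized to no-enzyme (full inhibition) and uninhibited wells.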
CHX counter = counter-screen for Shiga toxin inhibitors: cycloheximide protein synthesis inhibition | cell reporter, cycloheximide protein synthesis inhibition counterscreen | max response, % | actives 12% (n = 300,000) | AID 2314; in the data active = max response mostly above about 13%, no sharp cut-off; inactive = mostly below about 14%; note: read at 38.3 µM for the half of the compounds with a filed dose; 0% is about no effect
TbPYK inhibitor = T. brucei pyruvate kinase inhibition. Q57TT1. TbPYK enzyme, Kinase-Glo Plus ATP luminescence, 45 min. Potency, µM (highest dose often 76.8 µM), for inactives: at the top dose activity, negative = inhibition, hits mostly inhibitors. actives 0.12% (n = 410,000). AID 624173; note: potency is the fitted concentration of half-maximal effect; % is set by controls: 0 for no effect and ±100 for the full control effect; nearly all actives have a fitted effect of over 50% in size
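In this concentration-response screen, enzyme-free wells defined baseline while DMSO plates tracked drift. Each reaction combined TbPYK, substrate, compound and 130 uM ADP for 45 min at room temperature. Kinase-Glo Plus luminescence gave the signal.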
Shiga toxin inh = Shiga toxin inhibition | Vero cells, Shiga toxin protein synthesis inhibition reporter | inhibition, % at 38.7 µM | actives 9.2% (n = 290,000); in the data active = inhibition mostly above about 28%, no sharp cut-off; inactive = mostly below about 43%; note: 0% is about no effect
Giardia FBPA inh = Giardia lamblia aldolase inhibition; A8B2U2; purified Giardia FBPA; Potency, µM (titrated, usually from 59.6 µM), for the others: top-dose activity, negative = inhibition, actives largely listed as inhibitors; actives 0.71% (n = 290,000); note: potency is the fitted concentration of half-maximal effect; % is set by controls: 0 for no effect and ±100 for the full control effect; nearly all actives have a fitted effect of over 55% in size
Target sequence (A8B2U2 whole entry, looked up): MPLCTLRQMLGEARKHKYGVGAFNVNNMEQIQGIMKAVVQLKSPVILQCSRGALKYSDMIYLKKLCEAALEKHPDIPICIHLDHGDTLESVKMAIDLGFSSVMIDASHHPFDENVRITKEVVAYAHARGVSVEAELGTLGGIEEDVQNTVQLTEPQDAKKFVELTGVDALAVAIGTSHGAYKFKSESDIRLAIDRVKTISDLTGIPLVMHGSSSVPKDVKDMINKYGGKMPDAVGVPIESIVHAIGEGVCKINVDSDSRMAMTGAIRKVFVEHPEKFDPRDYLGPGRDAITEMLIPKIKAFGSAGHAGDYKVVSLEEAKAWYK
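Giardia FBPA (40 nM reagent) was preincubated 10 min at RT with compound (up to 57.5 uM final), then substrate plus GAPDH/TPI/NAD/arsenate coupling system with diaphorase/resazurin was added; resorufin fluorescence (525/598 nm) was read after 20 min.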
RE007 growth inh = less growth of the S. pombe RE007 Vpr strain | S. pombe RE007 Vpr strain, BacTiter-Glo ATP luminescence, 24 h | Potency, µM (top dose mostly 92.2 µM), inactives show at the highest dose activity change, negative = less growth, actives largely listed as inhibitors | actives 0.21% (n = 360,000) | AID 651644; active = well fitted falling curve with a large enough effect; inconclusive = small, poorly fitted or top-dose-only effect; inactive = no such curve, though single readings can be large or run the other way; note: potency is the fitted concentration of half-maximal effect; % is set by controls: 0 for no effect and ±100 for the full control effect; nearly all actives have a fitted effect of over 50% in size
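Fission yeast RE007 carrying one integrated HIV-1 vpr copy, seeded at OD 0.01 in PMG+AL medium with 23 nL pinned compound. Grown 24 h at 30 degrees; viability read by BacTiter-Glo luminescence after 5 min.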
An asterisk follows results filed as active; ? = inconclusive; · = no result shown; [ ] = another dose, or the depositor's remark. Many of the other results were omitted from the sample, so hits are more common in it than they were. Unless noted, calls come from the whole dose curve; as a rule, active = well fitted curve in the direction sought with a large enough effect; inconclusive = small, poorly fitted or top-dose-only effect, or another doubt; inactive = no such curve, though single readings can be large; an effect the other way counts as inactive or inconclusive.

SMILES	LmPK inh	CHX counter	TbPYK inhibitor	Shiga toxin inh	Giardia FBPA inh	RE007 growth inh
Cc1cc(=O)n(Cc2cccc(F)c2)c2c1c(C)nn2-c1cccc(F)c1	·	·	3%	·	·	·
COc1ccc(NC(=O)C(=O)c2cc(C)n(-c3ccc(C)cc3)c2C)cc1Cl	·	·	2%	·	·	·
O=C(Nc1ncc(Cc2ccccc2)s1)C1CCCO1 (stereo unspecified)	-1%	34*	1%	63*	5%	-5%
COc1ccc(-c2nsc3c(N4CCCCC4)ncnc23)cc1	-28%	58*	0%	100*	-1%	-24%
O=C(Oc1c(Cl)cc(Cl)c2ccccc12)N1CCCCC1	1%	14	-10%	35	3%	11%
COc1cc(C(=O)OCCN2CCOCC2)cc(OC)c1OC	3%	1	-1%	-9	0%	1%
O=C(N/N=C/C(Cl)=C/c1ccccc1)c1cnccn1	-8%	27	1%	57*	-4%	-28%
COc1ccccc1CNC(=O)CCc1c(C)nc2c(c(C)nn2-c2ccc(C)c(C)c2)c1C	·	·	0%	·	·	·
O=C(CSCC(=O)N1CCOCC1)Nc1ccccc1	3%	-4	-20%	-2	2%	-7%
C/C=C/c1ccc(OCCSc2nc(C)cc(=O)[nH]2)c(OC)c1	2%	24*	0%	77*	-4%	13%
CC(C)c1cc(C(=O)N/N=C/c2ccoc2)cs1	-4%	42*	-9%	74*	·	5%
COc1ccc(CN(C)C[C@H]2OCCCC[C@@H](C)Oc3ccc(NS(C)(=O)=O)cc3C(=O)N([C@H](C)CO)C[C@@H]2C)cc1	·	·	-1%	·	·	2%
CCc1ccc(C2c3c(n[nH]c3C)C(=O)N2c2ccc(C)cc2)cc1 (stereo unspecified)	·	·	-6%	·	·	·
C/C(=N/OC(=O)c1ccccc1Br)c1ccc(C)cc1	-7%	66*	4%	139*	0%	-6%
O=C(O)c1cc(-c2ccc(/C=C3/SC(=S)N(Cc4ccccc4)C3=O)o2)ccc1Cl	8%	29*	-13%	63*	?	3%
COc1ccc(CNc2nc3nc(C)cc(C)n3n2)cc1	3%	10	15%	34*	2%	-3%
O=C(Nc1nc2cc3c(cc2s1)OCCO3)c1ccncc1	-18%	33*	-1%	121*	-6%	-24%
COc1cc(N(C)C)ccc1[C@]1(O)C(=O)N(C)c2ccc(Br)cc21	·	·	·	·	·	0%
CC(=O)c1ccc(NC(=S)NC(=O)/C=C/c2ccco2)cc1	8%	27*	-1%	·	-27%	-8%
CSc1cccc(NC(=O)Nc2ccccc2C(N)=O)c1	-23%	47*	3%	39*	1%	·
CCOc1ccc(CN(C)CC(=O)NCc2ccccc2Cl)cc1	-3%	12	-7%	36*	13%	5%
CCc1nc2ccccc2n1CCCCOc1cccc(C)c1	·	·	2%	·	·	·
O=C(CCS(=O)(=O)c1ccccc1)Nc1ccc(-c2nc3ccccc3s2)c(O)c1	0%	44*	-8%	48*	7%	4%
C#CCN(Cc1ccco1)C(=O)c1cc(COc2ccc(F)cc2Cl)on1	1%	15	0%	47*	?	23%
O=C(Nc1cccnc1)OCc1ccccc1	0%	19*	1%	36	-3%	18%
SMILES	LmPK inh	CHX counter	TbPYK inhibitor	Shiga toxin inh	Giardia FBPA inh	RE007 growth inh
O=C(NC1CCSc2ccccc21)c1ccccc1F (stereo unspecified)	-5%	31*	2%	54*	·	-13%
CC(CNC(=O)Cc1ccc(NC(=O)N2CCSc3ncccc32)cc1)c1ccccc1 (stereo unspecified)	·	·	-1%[15.4 µM]	·	·	·
Cc1ccc(OCC(O)CN2CCN(Cc3ccc4c(c3)OCO4)CC2)c(C)c1 (stereo unspecified)	-5%	-3	-2%	-16	1%	2%
COc1cccc([C@H]2Nc3ccc(S(=O)(=O)Nc4cc(C)ccc4C)cc3[C@H]3C=CC[C@H]32)c1	·	·	0%	·	·	·
O=C(Nc1ccccc1)Nc1nnc(Cc2ccc([N+](=O)[O-])cc2)s1	3%	14	-2%	7	3%	1%
COc1ccccc1-c1nc(-c2ccc(C)nc2OC)no1	-6%	49*	-3%	93*	0%	-3%
O=S(=O)(C/C(=C/CO)S(=O)(=O)c1ccccc1)c1ccccc1	1%	26*	-1%	41	0%	-6%
CCC1CN(C(=O)C2CCN(S(=O)(=O)c3c(C)noc3/C=C/c3ccccc3F)CC2)c2cc(Cl)ccc2O1 (stereo unspecified)	·	·	3%	·	·	·
